A short description of experiment [1]: APR_HepG2_P-H2AX_72hr: Apredica 72-hour HepG2 Assay for H2AX Phosphorylation (AID 2282916).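 Note: phospho-histone H2A.x immunostain intensity per cell marking DNA damage.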 Particulars: imaging, actives raise or lower the signal. In short, it runs like this:
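Phospho-H2A.x imaging endpoint in HepG2 after 72 hr compound exposure (0.39–200 uM, duplicate wells). Activity derived by bidirectional curve fitting with DMSO as baseline.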

The nature of experiment [2]: APR_HepG2_MitoMembPot_72hr: Apredica 72-hour HepG2 Assay for Mitochondrial Membrane Potential (AID 2282917). Particulars: imaging, actives raise or lower the signal. Put shortly:
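HepG2 cells dosed 72 hr with compound at 0.39–200 uM in duplicate, 0.5% v/v DMSO final. Mitochondria stained with 250 nM MitoTracker Red CMXRos for 30 min before formaldehyde fixation, imaged by high-content fluorescence; bidirectional fit versus DMSO.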

Experiment [3] can be described thus: APR_HepG2_MitoticArrest_72hr: Apredica 72-hour HepG2 Assay for Mitotic Arrest (AID 2282918). The following applies: high-content imaging, actives raise or lower the signal. Put shortly:
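Read-out is phospho-histone H3 immunofluorescence with Hoechst nuclear segmentation, imaged at 20x. Human HepG2 liver cells received ten concentrations (0.39–200 uM, final DMSO 0.5% v/v) for 72 hr before fixation. Gain or loss of signal was fitted relative to DMSO.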

The nature of experiment [4]: APR_HepG2_MicrotubuleCSK_72hr: Apredica 72-hour HepG2 Assay for Microtubule CSK Stabilty (AID 2282919). Particulars: HepG2 microtubule cytoskeleton, high-content imaging, actives raise or lower the signal. In short, it runs like this:
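HepG2, 72 hr cmpd exposure, 0.39–200 uM (10 pts, duplicate), 0.5% DMSO. 3.7% formaldehyde fix, 0.5% Triton perm, anti-alpha-tubulin/Cy5 plus Hoechst. HCS fluorescence intensity; bidirectional fit vs DMSO baseline; taxol as positive control.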

Experiment [5] can be described thus: APR_HepG2_P-H2AX_24hr: Apredica 24-hour HepG2 Assay for H2AX Phosphorylation (AID 2282920). The following applies: high-content imaging, actives raise or lower the signal. In short, it runs like this:
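HepG2, 24 hr, cpd 0.39–200 uM (10 conc, duplicate), DMSO 0.5% v/v final. Fix 3.7% formaldehyde, Triton X-100 permeabilize, anti-phospho-H2A.x 1:200 + Hoechst 2 ug/mL. Imaged, bidirectional fit vs DMSO.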

Experiment [6] in a line: APR_HepG2_StressKinase_72hr: Apredica 72-hour HepG2 Assay for Stress Kinase (AID 2282921). The following applies: HepG2 stress kinase (phospho-c-Jun) imaging, actives raise or lower the signal. Put shortly:
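Stress kinase signal reflects nuclear phospho-c-Jun staining in fixed, permeabilized cells exposed 72 h to compound at 0.39–200 uM; DMSO-normalized, fitted for increases or decreases.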

A short description of experiment [7]: APR_HepG2_StressKinase_24hr: Apredica 24-hour HepG2 Assay for Stress Kinase (AID 2282922). Particulars: HepG2 stress kinase (phospho-c-Jun) imaging, actives raise or lower the signal. In short, it runs like this: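 Read-out: phospho-c-Jun immunofluorescence (Cy3 secondary) quantified by high-content imaging at 20x, nuclei defined by Hoechst 33342. Human HepG2 liver cells dosed 24 hr, 0.39–200 uM, DMSO 0.5% v/v; gain or loss of signal fitted relative to DMSO.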

Experiment [8] in a line: APR_HepG2_p53Act_72hr: Apredica 72-hour HepG2 Assay for p53 Activation (AID 2282923).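 Note: average cellular p53 protein immunofluorescence intensity in HepG2 cells.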 The following applies: high-content imaging, actives raise or lower the signal. In short, it runs like this: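 Fixed-cell p53 staining (sheep primary, Cy5 secondary) measured by fluorescence imaging following 72 hr treatment at 0.39–200 uM in 0.5% DMSO; DMSO served as negative control and baseline.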

The nature of experiment [9]: APR_HepG2_MitoMass_72hr: Apredica 72-hour HepG2 Assay for Mitochondrial Mass (AID 2282924).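 Note: MitoTracker Red CMXRos stain intensity per cell imaged as mitochondrial mass.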 Particulars: high-content imaging, actives raise or lower the signal. Put shortly: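 Read-out: MitoTracker Red fluorescence intensity from automated imaging (20x, six fields per well) in human HepG2 liver cells. Dosing ran 72 hr, 0.39–200 uM, 0.5% DMSO; bidirectional curve fitting versus DMSO baseline.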

Experiment [10] is described as follows: APR_HepG2_NuclearSize_72hr: Apredica 72-hour HepG2 Assay for Nuclear Size (AID 2282925). Particulars: high-content imaging, actives raise or lower the signal. In short, it runs like this:
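Read-out: nuclear diameter from Hoechst 33342 images (ArrayScan, 20x, six fields/well), via cell-cycle image analysis. HepG2 were dosed 0.39–200 uM for 72 hr in 0.5% DMSO. Bidirectional fit relative to DMSO.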

Active and inactive are the calls of the source. Rule for the calls: active = hit-call score of the fitted dose curve at least 0.9, where 1 is the maximum; inactive = score below 0.9.

Take `Nc1ccc(Nc2ccccc2)cc1`: the AC50 in experiment [1] is 29.9 µM (active); in experiment [3] it was 42.1 µM (active); in [5] it was 17.9 µM (active); in [8] it was 33.3 µM (active). For the same compound, the call in [2], in experiment [4], in [6], in [7], in experiment [9] and in experiment [10] was inactive.

Turning to `CCOc1cccc(-n2cc(C(=O)N3CCN(c4cc(C(=O)O)c5ccccc5c4)CC3)nc2-c2ccc(C)cc2)c1`, the AC50 was 89.5 µM (active) in [1]; 77.2 µM (active) in experiment [3]; 90.4 µM (active) in experiment [5]; 60.2 µM (active) in experiment [6]; 76.1 µM (active) in experiment [8]. Also, the call in experiment [2], in experiment [4], in [7], in [9] and in experiment [10] was inactive.

Take `CC[C@H](C)C(=O)O[C@H]1C[C@@H](C)C=C2C=C[C@H](C)[C@H](CC[C@@H]3C[C@@H](O)CC(=O)O3)[C@H]21`: the AC50 was 5.29 µM (active) in experiment [1]; 4.53 µM (active) in [3]; 2.46 µM (active) in experiment [5]; 3.64 µM (active) in experiment [8]; 131 µM (active) in experiment [9]. Further, the compound was called inactive in experiment [2], in experiment [6], in experiment [7] and in experiment [10].

`Cn1cnc([N+](=O)[O-])c1Sc1ncnc2nc[nH]c12`: the result in [1], in experiment [2], in experiment [3], in experiment [5], in experiment [6] and in [7] was inactive. In addition, the compound was classed as inactive in experiment [8], in experiment [9] and in experiment [10].

`CCCCCCCCCCCCCCCO`: the outcome in [1], in experiment [2], in experiment [4], in [5], in experiment [6] and in [7] was inactive. Besides, the compound was classed as inactive in [8], in [9] and in experiment [10]. In addition, the concentration at half-maximal activity (AC50) in [3] was 95.6 µM (active).

As to `CC(C)=CCC/C(C)=C\CO`, the compound was classed as inactive in experiment [1], in experiment [2], in experiment [3], in experiment [4], in experiment [5] and in experiment [6]. For the same compound, the result in [7], in experiment [8] and in experiment [10] was inactive. Further, the concentration at half-maximal activity (AC50) in [9] is 94.5 µM (active).

As to `COc1ccc(-n2nc(C(F)F)cc2-c2ccc(S(C)=O)cc2)cc1` (stereo not drawn), the compound was classed as inactive in [1], in [2], in [3], in experiment [5], in [6] and in [7]. Besides, the compound was classed as inactive in experiment [8] and in experiment [10]. The AC50 in [9] was 36.8 µM (active).

Take `C[C@](N)(Cc1ccc(O)c(O)c1)C(=O)O`: the outcome in [1], in experiment [3], in [5], in experiment [6], in [7] and in experiment [8] was inactive. Besides, the compound was classed as inactive in [9] and in experiment [10]. Moreover, in experiment [2], the AC50 is 58.4 µM (active).

With `O=C(OC[C@H]1O[C@@H](OC(=O)c2cc(O)c(O)c(OC(=O)c3cc(O)c(O)c(O)c3)c2)[C@H](OC(=O)c2cc(O)c(O)c(OC(=O)c3cc(O)c(O)c(O)c3)c2)[C@@H](OC(=O)c2cc(O)c(O)c(OC(=O)c3cc(O)c(O)c(O)c3)c2)[C@@H]1OC(=O)c1cc(O)c(O)c(OC(=O)c2cc(O)c(O)c(O)c2)c1)c1cc(O)c(O)c(OC(=O)c2cc(O)c(O)c(O)c2)c1`, the call in [1], in experiment [3], in [5], in [6] and in [7] was inactive. In addition, the AC50 was 15.1 µM (active) in experiment [2], 23.2 µM (active) in experiment [8], 14.5 µM (active) in experiment [9] and 18.7 µM (active) in [10].

Turning to `Cc1ccc(S(=O)(=O)O)cc1C`, the outcome in experiment [1], in experiment [2], in [3], in experiment [4], in experiment [5] and in experiment [6] was inactive. Further, the compound was classed as inactive in experiment [7], in experiment [8] and in [10]. For the same compound, in experiment [9], the AC50 is 0.0391 µM (active).

For the compound `CC1=CC(=O)CC(C)(C)C1`, the result in experiment [1], in [2], in experiment [3], in [5], in experiment [6] and in [7] was inactive. The outcome in experiment [8], in experiment [9] and in [10] was inactive.

Take `O=c1n(CC2CO2)c(=O)n(CC2CO2)c(=O)n1CC1CO1` (stereo not drawn): the half-maximal activity concentration (AC50) in experiment [1] was 15.2 µM (active); in experiment [3], 15.8 µM (active); in experiment [5], 17.8 µM (active); in experiment [7] it was 31.6 µM (active); in [8] it was 5.06 µM (active); in experiment [9], 50 µM (active). In addition, the result in experiment [2], in experiment [4], in experiment [6] and in [10] was inactive.

With `CC(C)=CCCC(C)CCO` (stereo not drawn), the compound was classed as inactive in experiment [1], in experiment [2], in [4], in [5], in [6] and in [7]. Moreover, the outcome in [8] and in [10] was inactive. The results for the AC50 in [3] and in experiment [9] were 0.0229 µM (active) and 0.0391 µM (active), respectively.

Regarding `COc1cccc(-c2ccc(/C=C\CN3CCCCCC3)cc2Cl)c1`, the AC50 is 22.5 µM (active) in [1]; 17.6 µM (active) in experiment [3]; 48.9 µM (active) in experiment [5]; 32.3 µM (active) in experiment [6]; 69.3 µM (active) in experiment [7]; 22.5 µM (active) in experiment [8]. For the same compound, the AC50 in experiment [10] was 62 µM (active). Further, the call in experiment [2] and in experiment [9] was inactive.

Turning to `O=C(O)CC(O)C(=O)O` (stereo not drawn), the compound was called inactive in experiment [1], in [2], in [3], in experiment [4], in [5] and in [6]. In addition, the result in experiment [7], in experiment [8], in experiment [9] and in [10] was inactive.

These data come from PubChem BioAssay (EPA / NIEHS).
